# Reference: ChEMBL document CHEMBL4513216, “Probing the Open Global Health Chemical Diversity Library for Multistage-Active Starting Points for Next-Generation Antimalarials” (ACS Infect Dis, 2020)
# The campaign covered roughly 69,000 compounds. About 8,600 (12%) showed an effect of 50% or more. The sample as a whole holds a higher share of strong results than the screen did.
# Tested on: Plasmodium berghei
# Experiment: Screen against P. berghei liver stage (PbLuc), transformed with Luciferase, at 10uM
# Format: functional, HepG2
# Details: tested at 10 uM
row,Structure (SMILES),INHIBITION [%]
1,COc1ccc(CNC(=O)c2nc3c(s2)CCN(C(C)=O)CC3)cc1,34.6
2,CCOC(=O)CNc1nc(COC)nc2c1cnn2C,-4.23
3,CC(C)C(C)N(C)Cc1nnc(-c2ccco2)o1 (stereo not given),66.9
4,Cc1nc2n(n1)CC(NCC(=O)NCCC1=CCCCC1)CC2 (stereo not given),40.4
5,Cc1ccc(CN2CCC(n3cc(CN4CCC(O)CC4)nn3)CC2)s1,7.43
6,Cc1cc(NC(C)Cc2cccs2)n2nccc2n1 (stereo not given),42.1
7,O=C(CC1CCCC1)Nc1ccc(-n2cc(Cl)cn2)nc1,-18.8
8,Cc1noc(C)c1CN1CCCC2(C1)CN(Cc1nccn1C)CCO2 (stereo not given),10
9,COc1ccccc1C(=O)N1CC(=O)N(C2CCCCC2)CC(O)C1 (stereo not given),50.2
10,CCCc1nc(C(=O)NC(COC)c2ccnn2C)cs1 (stereo not given),16.3
11,COc1ncccc1CNC(=O)C1CC(=O)N(C)C1 (stereo not given),10.6
12,COCC(=O)N1CCC2(CCC2NS(=O)(=O)c2ccccc2)CC1 (stereo not given),64.5
13,c1cnc(N2CCC3(CCN(Cc4ccncc4)CC3)CC2)nc1,21.6
14,Cc1cc(CN2CCOC(CNc3cccnn3)C2)on1 (stereo not given),2.3
15,CCc1ccsc1C(=O)NC(C#N)CC (stereo not given),30.9
16,c1ccc(COC[C@@]23CCC[C@@H]2CN(Cc2ccccn2)C3)nc1,-7.94
17,Cc1cccc(CN2CCN3C[C@H](Oc4cncnc4)C[C@H]3C2)n1,37.6
18,CCCc1nc2c(c(C)c(C)n2Cc2cccnc2)c(N)c1CC,75.2
19,Cc1nc[nH]c1-c1nc2cc(S(=O)(=O)N3CCCC3)ccc2n1C,4.71
20,CCc1ncc2c(n1)CN(C(C)C(=O)Nc1ccc(Cl)cn1)CC2 (stereo not given),48.2
21,CC(C)c1nnc(NC(=O)CCc2cc(F)ccc2F)[nH]1,53.3
22,CC(=O)Nc1nc2c(s1)C(C)(C)Nc1ccccc1S2,59
23,CN1CCN(C(=O)c2n[nH]c3c2CN(C2CCOC2)CC3)CC1 (stereo not given),22.3
24,Cc1ccc2c(n1)N(CCn1cccn1)CCN(S(C)(=O)=O)C2,-73.5
25,Cc1nc(N2CCC(C(O)c3nccn3C)CC2)c2c(C)noc2n1 (stereo not given),52.2
26,O=C(C1CCCC1)N1CC2(CCNC2)OCc2ccccc21 (stereo not given),11
27,CCC(C(=O)N(C)Cc1cc(COC)[nH]n1)n1cccn1 (stereo not given),-29.2
28,NCC1CCC(C(NC(=O)c2cccc(F)c2)c2ccccn2)CC1 (stereo not given),14.4

row,Structure (SMILES),INHIBITION [%]
1,N#CC(Sc1nnnn1C1CCOCC1)C1CCCCC1 (stereo not given),-58.6
2,CC1(c2ncc(CN(CC(=O)O)Cc3ccccc3)cn2)CCCCO1 (stereo not given),16.9
3,COC(=O)c1ccc(S(=O)(=O)N2CCCn3ncnc32)s1,3.84
4,COCCCNC(=O)N1CCN(C(=O)c2nsc3ccc(C)cc23)CC1,15.1
5,Cc1ccc(N2CCCC(N(C)c3nn4cc(C)nc4s3)C2)nn1 (stereo not given),-21.9
6,Fc1cnc(N2CCCn3c(CN4CCOCC4)nnc3C2)nc1,-16.9
7,CCNC(=O)c1ccc2ccc(N(CC)CC)n2c1,55.6
8,Cc1ncc(CNC(=O)NC2CCN(C3CCCC3)CC2)s1,-53.6
9,O=S(=O)(NCc1ccccc1)N(Cc1ccccn1)CC1CCCO1 (stereo not given),-1.91
10,Cc1ccc2c(c1)N(C(=O)c1cc[nH]c(=O)c1)CC(C)O2 (stereo not given),19.3
11,Cc1cccc(-c2nc3cc(S(=O)(=O)N4CCCC4)ccc3n2C)n1,-7.53
12,CCc1cc(C(=O)N2CCCC2c2nc(O)cc(CC)n2)on1 (stereo not given),1.11
13,CCC(C)C(=O)NCCCn1nc(C)cc1C (stereo not given),-2.48
14,COc1ccccc1OCCN1CCC(N2CCNC2=O)CC1,36.4
15,Cc1nc[nH]c1CN1CCCC12CCN(c1nc3ccccc3s1)CC2,76.6
16,CN1CC(C(=O)NCc2cccnc2OCc2ccccc2)CC1=O (stereo not given),55.1
17,O=C(Cn1cc(-c2ccccc2)ncc1=O)Nc1ccncc1,0.547
18,O=C(NC1CC1)C(c1ccccc1)N1CCN(Cc2ccc(Cl)s2)CC1 (stereo not given),-65
19,CN(C)C(=O)N1CCCC(C(=O)N(C)CCCc2cnn(C)c2)C1 (stereo not given),47.7
20,Cn1c(CN2CCCCCC2)cc(=O)c(O)c1CN1CCCC1,63.1
21,Oc1ccc(Cl)cc1CNCc1cccc(C(F)(F)F)c1,27.4
22,CNC(=O)C1CCN(Cc2nc(-c3ccc(SC)cc3)oc2C)C1 (stereo not given),-2.5
23,COc1ccc(-n2cc3[nH]c(=O)[nH]n3c2=O)cc1,3.68
24,O=C(c1ccc(N2CCCCCC2)nn1)N1CCc2ccccc21,-30
25,CCCOC1CCCN(C(=O)c2cc(CN(CC)CC)c(CC)o2)C1 (stereo not given),18.5
26,Cc1ccccc1NC(=O)NCC(C)(O)c1cccs1 (stereo not given),48.8
27,Clc1ccc(C2(NCc3noc(C4CC4)n3)CCC2)cc1,8.18
